Screening results as filed in PubChem BioAssay.
Sampled rows, rich in hits. Any-hit rate of the full collection: about 18%.
HepG2 tox: HepG2 cytotoxicity, counter-screen for TGF-b inhibitors; HepG2 CAGA-GFP viability, ATP luminescence, 18 h; Potency, µM (highest dose often 46.1 µM), without a hit: top-dose activity change, negative = cytotoxicity, hits mostly cytotoxic; hit rate 0.76% among 410,000; AID 588856; further: potency means the concentration at half of the fitted maximal effect
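CellTiter-Glo luminescence gave cytotoxicity after 18 hours at 37 degrees C. The cells were HepG2 CAGA-GFP in 1% FBS DMEM, stimulated with 500 pg/mL TGF-beta after compound addition. %Activity was normalised to no-cell wells (complete cell-killing) and DMSO (no toxicity), and curves were fitted and classified.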
TGFb inhibitor: blocks TGF-b signaling. HepG2 CAGA-GFP TGF-b/SMAD3 reporter, GFP fluorescence, 18 h; TGF-beta stimulated, 500 pg/mL final. Potency, µM (titrated, usually from 46.1 µM), for inactives: at the highest dose activity, negative = inhibition, usual class: inhibitors. hit rate 1.2% among 410,000. AID 588855; further: potency means the concentration at half of the fitted maximal effect; on the % scale 0 is the no-effect control and ±100 the full control effect; nearly all actives have a fitted effect of over 65% in size
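GFP signal (ex488/em500-530) from TGF-beta-stimulated HEPG2 CAGA-GFP cells, 500 pg/mL final, 18 h at 37 degrees C in DMEM plus 1% FBS, normalized to unstimulated and DMSO-stimulated controls.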
DT40 TDP1 CPT: growth inhibition of DT40 Tdp1-/-;hTDP1 cells with camptothecin (screen for TDP1 inhibitors); chicken DT40 Tdp1-/-;hTDP1 cells + 20 nM CPT, ATP luminescence, 48 h; Potency, µM (series often up to 46.2 µM), for the others: at the highest dose activity change, negative = growth inhibition, most hits filed as inhibitors; hit rate 12% among 420,000; AID 686979; further: potency means the concentration at half of the fitted maximal effect; on the % scale 0 is the no-effect control and ±100 the full control effect; nearly all actives have a fitted effect of over 55% in size
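Chicken DT40 Tdp1-/- cells stably complemented with human TDP1 were seeded at 400 cells/well in medium containing 20 nM camptothecin, exposed to pin-transferred compounds, and grown at 37 °C for at least 48 hr. Viability was read as ATP luminescence.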
TDP1 cell noCPT: qHTS for Inhibitors of human tyrosyl-DNA phosphodiesterase 1 (TDP1): qHTS in cells in absence of CPT | DT40 Tdp1-/- hTDP1 cells, no CPT, ATP luminescence, 48 h | Potency, µM (titrated, usually from 46.2 µM), without a hit: at the top dose activity change, negative = growth inhibition, usual class: inhibitors | hit rate 15% among 420,000; further: potency means the concentration at half of the fitted maximal effect; on the % scale 0 is the no-effect control and ±100 the full control effect; nearly all actives have a fitted effect of over 55% in size
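Growth of hTDP1-complemented DT40 Tdp1-knockout cells is measured by ATP luminescence after at least 48 hr compound exposure at 37 °C, with DMSO substituting for the 20 nM CPT used in the parallel screen.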
TDP1 block: blocks human tyrosyl-DNA phosphodiesterase 1. recombinant TDP1, AlphaScreen DNA substrate cleavage. Potency, µM (top dose mostly 130 µM), without a hit: at the highest dose activity change, negative = inhibition, most hits filed as inhibitors. hit rate 0.28% among 350,000. AID 485290; further: potency means the concentration at half of the fitted maximal effect; on the % scale 0 is the no-effect control and ±100 the full control effect; nearly all actives have a fitted effect of over 40% in size
Target sequence (Q9NUW8 whole entry, looked up): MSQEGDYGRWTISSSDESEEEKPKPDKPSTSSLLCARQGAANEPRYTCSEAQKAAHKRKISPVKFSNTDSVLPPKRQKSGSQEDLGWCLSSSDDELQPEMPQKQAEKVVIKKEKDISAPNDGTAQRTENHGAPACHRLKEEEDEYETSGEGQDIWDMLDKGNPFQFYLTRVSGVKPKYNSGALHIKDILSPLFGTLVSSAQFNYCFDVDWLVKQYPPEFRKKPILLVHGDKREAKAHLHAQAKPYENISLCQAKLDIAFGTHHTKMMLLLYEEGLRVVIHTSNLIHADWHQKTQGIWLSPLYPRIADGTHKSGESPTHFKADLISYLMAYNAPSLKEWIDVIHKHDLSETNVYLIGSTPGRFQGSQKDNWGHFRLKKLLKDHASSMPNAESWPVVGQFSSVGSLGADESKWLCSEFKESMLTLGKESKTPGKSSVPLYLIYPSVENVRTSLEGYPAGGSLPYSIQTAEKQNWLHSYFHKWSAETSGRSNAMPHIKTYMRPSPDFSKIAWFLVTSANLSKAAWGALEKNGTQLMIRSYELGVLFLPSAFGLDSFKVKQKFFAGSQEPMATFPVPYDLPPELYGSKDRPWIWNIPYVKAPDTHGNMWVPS
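Recombinant human Tdp1 (E. coli-expressed, 1 nM final) preincubated with compounds 15 min at room temperature, then 5'-biotin/3'-phosphotyrosine-FITC DNA substrate (15 nM final) added for 5 min. AlphaScreen beads (10 ug/ml final) added 10 min; cleavage lowers signal.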
IL-1B inflam inh: inflammasome signaling inhibition, IL-1 beta readout; activity change, % at 57.5 µM; hit rate 4.7% among 360,000; AID 743279; THP-1 LPS/ATP IL-1B secretion, AlphaLISA, 16 h; active compounds read low; in the data active means activity change below about -50%; inconclusive means mostly about -30% to -49%; further: on the % scale 0 is the no-effect control and ±100 the full control effect
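Secreted IL-1B measured by AlphaLISA bead assay after 16 h compound exposure of THP-1 cells; compounds (final up to 57.5 uM) added 1 h before LPS (250 ng/mL) and ATP (1.25 mM) stimulation; lower signal means less secretion.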
Starred values were filed as active, the others as inactive; u = inconclusive; x = not tested or not shown; [ ] = dose if it differs, or a comment. Unless noted, the call rests on the fitted dose curve; in most records, active means well fitted curve in the direction sought with a large enough effect; inconclusive means small, poorly fitted or top-dose-only effect, or another doubt; inactive means no such curve, though single readings can be large; an effect the other way counts as inactive or inconclusive.

SMILES	HepG2 tox	TGFb inhibitor	DT40 TDP1 CPT	TDP1 cell noCPT	TDP1 block	IL-1B inflam inh
Cn1cc(CCNCc2cn[nH]c2-c2ccc(-c3ccccc3)cc2)cn1	3%	-1%	u	u	x	-22
CCCCOCCCNC(=O)C[C@@H]1C[C@@]2(C(=O)OCC)CCC=C2N(Cc2ccc(Cl)cc2Cl)C1=O	x	x	21µM*	15µM*	x	-89*
Cc1ccc(S(=O)(=O)N2CC(O)CC2C(=O)OCC(=O)Nc2ccc([N+](=O)[O-])cc2C(F)(F)F)cc1C (stereo unspecified)	3%	-18%	u	-28%	1%	8
Cc1ccc(S(=O)(=O)NCc2ccncc2)cc1C	-17%	-27%	2.9µM*	1.3µM*	6%	-7
CCOc1cc(/C=C(/C#N)c2nc3ccccc3[nH]2)ccc1Oc1ccc([N+](=O)[O-])cn1	-24%	-21%	13µM*	u	5%	u
COc1ccc(-n2nnnc2SCC(=O)Nc2ccc3c(c2)OCCO3)cc1OC	-4%	11%	u	9.2µM*	-2%	0
O=C(c1cc(COc2ccc3c(c2)CCCC3)on1)N1CCCC1	x	x	x	x	-4%	x
CSc1ccc(/C=C(\NC(=O)c2ccc(C)cc2)C(=O)NN)cc1	-2%	-10%	8%	4%	x	u
O=C(O)C(c1ccccc1)c1ccccc1	9%	19%	1%	-5%	x	-1
CCc1ccc(NC(=O)C[n+]2cc(-c3ccc(C)cc3)n3c2CCC3)cc1	-14%	-4%	2.3µM*	3.7µM*	2%	u
COc1ccc(SCC(=O)Nc2ccc(N3CCN(C)CC3)c(F)c2)cc1	-18%	-12%	-19%	u	-3%	33
FC(F)(F)c1ccc(C2Nc3cccc4cccc(c34)N2)cc1	-1%	18%	u	u	1%	-10
CN1CCCN(C(=O)CNC(=O)c2ccc(Cl)cc2Cl)CC1	14%	9%	3%	-2%	0%	5
COc1ccc(C(CNC(=O)c2ccc(C)cc2)N2CCOCC2)cc1 (stereo unspecified)	-5%	-2%	u	u	4%	x
COc1ccc(OC)c(CNc2ncc(-c3ccc(F)cc3)n2C)c1	-45%	-11%	u	u	x	-18
CCC1CN(C(=O)N2CCC(C(=O)Nc3ccccc3OC)CC2)c2ccccc2O1 (stereo unspecified)	6%	7%	18µM*	u	2%	34
Cc1ccc(-n2nc(CO)c(C(=O)NCc3cccnc3)n2)cc1C	-17%	u	u	u	0%	x
CCN(Cc1cnn(C)c1)C(=O)c1ccc2nc(Cc3ccccc3F)oc2c1	-1%	-1%	u	21µM*	x	14
COc1ccc(-c2csc(NC(=O)Cc3ccccc3)n2)cc1OC	-3%	8%	u	1.6µM*	6%	2
O=C(c1cc(C2CC2)nc2ccc(Br)cc12)N1N=C(C(F)F)CC1(O)C(F)F (stereo unspecified)	-94%	7.9µM*	16µM*	16µM*	-6%	u
CCOC(=O)c1ccc(N2C(=O)C=CC2=O)cc1	-106%	u	0.82µM*	1µM*	7%	-89*
CC1(C)C(/C=C/C=C/C=C/C=C2\N(CCCCS(=O)(=O)O)c3ccc4ccccc4c3C2(C)C)=[N+](CCCCS(=O)(=O)[O-])c2ccc3ccccc3c21	-2%	-4%	-4%	-3%	x	-77*
Cc1cc(Cl)ccc1C(=O)C1CCCN(C(=O)c2ccoc2)C1 (stereo unspecified)	-27%	-21%	u	15µM*	5%	-7
COc1ccc(Nc2nc(N)nc(CSc3nc4cc(OC)ccc4s3)n2)cc1	-20%	u	12µM*	15µM*	6%	x
Cc1cccc(N(C(=O)c2snc(C(N)=O)c2N)C(C(=O)NC2CCCC2)c2ccncc2)c1 (stereo unspecified)	9%	22%	0%	-1%	x	23
SMILES	HepG2 tox	TGFb inhibitor	DT40 TDP1 CPT	TDP1 cell noCPT	TDP1 block	IL-1B inflam inh
CCOC(=O)c1c(NC(=O)CSc2nnc(CNc3ccc(Cl)cc3)o2)sc(C)c1C	4%	-4%	u	13µM*	7%	-9
CCOc1ccc(-c2cc(CCCC(=O)NCCc3ccc(OC)c(OC)c3)no2)cc1	-1%	u	u	u	12%	x
Cc1ccc2oc(-c3cc(NC(=O)c4cccs4)cc(C)c3O)nc2c1	2%	19%	x	x	2%	x
COc1cc(CNc2nc(C)c(-c3ccn(CC4CCCN(C)C4)n3)s2)ccc1F (stereo unspecified)	x	x	-15%[9.04 µM]	23µM*	x	x
COc1ccc(/C=N/Nc2nc(Nc3ccccc3)nc(N3CCCC3)n2)cc1	-17%	u	u	u	5%	-10
COc1cc(NC(=O)CSc2ncc(S(=O)(=O)c3ccc(Br)cc3)c(=O)[nH]2)cc(OC)c1	-18%	-4%	x	x	-3%	x
CCN(c1ccccc1)S(=O)(=O)c1ccc(OC)c(NC(=O)Cc2ccc(F)cc2)c1	-14%	-8%	u	18µM*	0%	u
COc1ccccc1NC(=O)c1sc2nc3c(cc2c1N)CN(Cc1ccccc1)CC3	-2%	7%	15µM*	u	12%	x
CCOC(=O)c1ccc(NC(=O)CN2CCCCC2)cc1	x	x	-6%	-25%	x	x
O=C(Nc1cccc(OC(F)(F)F)c1)C1Cc2c(-c3ccc4c(c3)OCO4)ccnc2O1 (stereo unspecified)	-61%	u	16µM*	21µM*	x	-5
Cc1cccc(S(=O)(=O)NC2CCCCCCC2)c1	-14%	-36%	21µM*	u	5%[0.0935 µM]	-6
Cc1cc(Nc2n[nH]c(N)c2C#N)ccc1F	4%	-1%	9%	-5%	x	u
Cc1noc(C)c1C(=O)N1CCc2ccccc21	-17%	-1%	-19%	-4%	0%	24
CC1Sc2ccc(S(=O)(=O)NCCc3ccccc3)cc2NC1=O (stereo unspecified)	-45%	u	21µM*	23µM*	2%	-2
